# Experimental data reported in PubChem BioAssay AID743315 (Broad Institute, 2014).
# Entries with a potency or affinity are not part of this list. Values without a mark were called inactive.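 How the source made its calls: active means cell killing, with a fitted active concentration at or below twice the top valid dose tested; inconclusive means flat curve with moderate cell loss, or an unreliable fit; inactive means effect in the rising direction, plus the rest.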
# Experiment: HEK293T cell cytotoxicity, dose response, cytotoxicity control, plate reader, dry powder, set 10 (AID 743315)
# Conditions: HEK293T viability, CellTiter-Glo ATP luminescence, 72 h; series mostly up to 26 µM; activity change, negative = cytotoxicity: at the top concentration
row,SMILES,"activity change, negative = cytotoxicity"
1,Cc1ccc(C(C)C)c(OCCn2c(=S)[nH]c3c(C)cccc32)c1,28%
2,Fc1ccccc1OCCn1c(=S)[nH]c2ccccc21,-11.8%
3,Cc1cccc(OCCn2c(=S)[nH]c3ccc(C(F)(F)F)cc32)c1,8.08%
